In PubChem BioAssay (NCI):
The panel holds about 83,000 compounds, 20% with a hit somewhere; the sample as a whole holds those more often.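 Values shown are percent growth following 48 h exposure of cells in 96-well plates to a single concentration of compound; below 10 was considered active.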 Values without a mark were called inactive. Activity calls are given as the source filed them.

What was measured:
Test in all cases: NCI-60 one-dose screen, 48 h (100 = growth as untreated, 0 = no growth, -100 = all killed)
Conditions in all cases: 10 µM unless noted
SK-MEL-2 melanoma = system: SK-MEL-2 melanoma
SN12C renal = system: SN12C renal
UO-31 renal = system: UO-31 renal
TK-10 renal = system: TK-10 renal
ACHN renal = system: ACHN renal
CAKI-1 renal = system: CAKI-1 renal
A498 renal = system: A498 renal
CCRF-CEM leukemia = system: CCRF-CEM leukemia
MOLT-4 leukemia = system: MOLT-4 leukemia
SR leukemia = system: SR leukemia
RPMI-8226 leukemia = system: RPMI-8226 leukemia
OVCAR-8 ovarian = system: OVCAR-8 ovarian
OVCAR-5 ovarian = system: OVCAR-5 ovarian
OVCAR-4 ovarian = system: OVCAR-4 ovarian
SK-OV-3 ovarian = system: SK-OV-3 ovarian
IGROV1 ovarian = system: IGROV1 ovarian
OVCAR-3 ovarian = system: OVCAR-3 ovarian
HS 578T breast = system: HS 578T breast
NCI/ADR-RES ovarian = system: NCI/ADR-RES ovarian
EKVX NSCLC = system: EKVX NSCLC

| SMILES | growth (SK-MEL-2 melanoma) | growth (SN12C renal) [%] | growth (UO-31 renal) | growth (TK-10 renal) | growth (ACHN renal) | growth (CAKI-1 renal) | growth (A498 renal) [%] | growth (CCRF-CEM leukemia) | growth (MOLT-4 leukemia) | growth (SR leukemia) | growth (RPMI-8226 leukemia) | growth (OVCAR-8 ovarian) | growth (OVCAR-5 ovarian) | growth (OVCAR-4 ovarian) | growth (SK-OV-3 ovarian) | growth (IGROV1 ovarian) | growth (OVCAR-3 ovarian) | growth (HS 578T breast) | growth (NCI/ADR-RES ovarian) | growth (EKVX NSCLC) |
| --- | --- | --- | --- | --- | --- | --- | --- | --- | --- | --- | --- | --- | --- | --- | --- | --- | --- | --- | --- | --- |
| O=[N+]([O-])c1ccc(C2N(Cc3ccc(Cl)cc3)CCN2Cc2ccc(Cl)cc2)cc1 | 101% | 90.7 | 48.5% | 80.5% | 81.6% | 72.7% | 88.4 | 83.5% | 80.3% | 64.8% | 83.9% | 91% | 89.6% | 102% | 90.1% | 85.9% | 91.3% | 102% | 87.6% |  |
| Cc1cc(N/N=C/c2ccccn2)nc2ccccc12 | 50.2% | 17.4 | -8.77% (active) | 34.1% | 0.182% (active) | -8.9% (active) | 27.7 | 2.52% (active) | 5.97% (active) | 11.5% | 13.7% | 6.78% (active) | 37.9% | 16.4% | 31.6% | 2.45% (active) | 28.6% | 74.8% | 7.9% (active) |  |
| COc1ccc2nc3cc(Cl)ccc3c(NCCCCCN3CCCCC3)c2c1 | -71.8% (active) | 10.3 | -40.6% (active) | -9.41% (active) | -67.7% (active) | -50.3% (active) | 19.7 | -27.6% (active) | -19.5% (active) | -17.9% (active) | -27% (active) | -13.6% (active) | -27.1% (active) | -61% (active) | -15.2% (active) | 5.24% (active) | -21.8% (active) | 35.3% | -8.47% (active) |  |
| CCOC(=O)C1=C(C(=O)c2ccccc2)C(c2cccc([N+](=O)[O-])c2)C(C(=O)c2ccccc2)=C(C(=O)OCC)N1 | 105% | 93.7 |  | 112% | 88.4% | 79.6% | 104 | 65% | 52.2% |  | 32.8% | 96.8% | 87.7% | 92.2% | 96.8% | 97.5% |  | 90.1% | 90.9% | 87.9% |
| CN(C)CC(C)(CN(C)C)C(=O)/C=C/c1c(Cl)cccc1Cl | 79.7% | 50.9 |  | -8.98% (active) | -100% (active) | 52.7% | 119 | -4.65% (active) | -19.3% (active) |  | -4.62% (active) | -26.2% (active) | 53.1% | 62.2% | 91.9% |  |  | 71.9% | -29.7% (active) | 5.55% (active) |
| CC1(O)CCCCCC1 | 105% | 99.9 | 82.6% | 99.5% | 103% | 101% | 75.3 | 92.7% | 92.8% | 92.5% | 102% | 102% | 105% | 107% | 93.9% | 103% | 103% | 98.3% | 102% |  |
| Cc1onc(-c2ccccc2)c1C(=O)N/N=C/c1cc(Cl)cc(Cl)c1O | 37.7% | 33.1 | 1.5% (active) | 40.1% | 22.1% | 8.2% (active) | 81.2 | 21.9% | 19.2% | 18.5% | 39.6% | 31.1% | 58.1% | 32.1% | 47.6% | 23.2% | 25.2% | 80% | 17.1% |  |
| O=C1/C(=C/c2ccccn2)CCc2ccccc21 | 105% | 102 | 101% | 95.4% | 104% | 84.8% | 77.7 | 51.6% | 49% | 51.2% | 14.6% | 109% | 108% | 104% | 86.6% | 114% | 109% | 98.1% | 106% |  |
| O=C/C=C/c1ccc([N+](=O)[O-])cc1 | 103% | 102 | 84.2% | 99.9% | 112% | 100% | 78.6 | 87.6% | 82.1% | 87.1% | 102% | 100% | 107% | 104% | 89.5% | 101% | 104% | 100% | 99.6% |  |
| CCCCCCCCC(=O)OCCCC(CCC(CCC1CCCO1)OC(=O)CCCCCCCC)OC(=O)CCCCCCCC (centres undefined) | 103% | 92.9 |  |  | 107% | 93.3% | 110 | 87.6% | 117% |  | 112% | 103% | 99.5% | 102% | 96.4% | 107% |  | 97.1% | 103% | 94.1% |
| Nc1nc2ncc(CNc3ccc(C(=O)NC(CCC(=O)NC(CCC(=O)NC(CCC(=O)NC(CCC(=O)NC(CCC(=O)O)C(=O)O)C(=O)O)C(=O)O)C(=O)O)C(=O)O)cc3)nc2c(=O)[nH]1 (centres undefined) | 118% | 101 |  | 119% | 110% | 89.7% | 116 | 102% | 107% |  | 112% | 101% | 110% | 111% | 101% | 103% | 118% | 90.1% | 119% | 95.9% |
| N#C/C(=N\Nc1ccc(Cl)cc1)C(=O)C1CC1 | 11.8% | 41.4 |  | 52.9% | 69.1% | 49.1% | 43.4 | 64.3% | 79.8% |  | 44.4% | 63.3% | 91.9% | 31.2% | 65.6% | 54.2% |  | 23.7% | 79.8% | 32.2% |
| O=C1C=CC(=O)N1c1cc(Cl)c(Cl)cc1Cl | 87.2% | 104 | 76.7% | 106% | 96% | 103% | 105 | 37.5% | 95.5% | 81.5% | 99.8% | 102% | 117% | 98.8% | 91.6% | 93.7% | 111% | 137% | 104% |  |
| COc1cc(NC(=O)C2=C(C)NC(C)=C(C(=O)Nc3cc(OC)c(Cl)cc3OC)C2c2cccc([N+](=O)[O-])c2)c(OC)cc1Cl | 10.2% | 32.2 |  | 70.6% | 29.2% | 21.4% | 75.3 | 12.3% | 10.3% |  | 25.6% | 38.3% | 34.4% | 39.4% | 52.1% | 11.4% | 32.3% | 8.61% (active) | 22% | 28.7% |
| CCCCCCCCCCCC[S+](C)CC(=O)[O-] (centres undefined) | 51.7% | 13.7 |  | 20.6% | 61.4% | 38.7% | 95.4 | 11.9% | 32.9% |  | 26.6% | 45.5% | 56.5% | 48.1% | 41.3% | 12.8% | 57.6% | 36.7% | 99.8% | 22.2% |
| C1=C(c2ccccc2)c2ccccc2C1 | 94.4% |  | 68.8% | 119% | 81.7% | 76.4% | 68.5 |  | 92.4% | 93.6% |  | 114% | 92% | 105% | 109% | 101% | 106% | 95.2% | 101% | 90.5% |
